Screening results as filed in PubChem BioAssay.
Rows were chosen to be rich in hits. Some 2.9% of all compounds tested hit in one or more screens of this group.
PI5P4Ka inh – PI5P4K alpha (human) kinase inhibition. P48426. PI5P4Kalpha enzyme, ADP-Glo luminescence, 60 min; active compounds read low. max response, %. 1.2% of 330,000 active; active = max response of -50% or lower; inconclusive = between -30% and -50%; inactive = -30% or higher; note: value at the top dose of about 77 µM; % is set by controls: 0 for no effect and ±100 for the full control effect
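Reactions run in 0.038 M HEPES pH 7.4, 0.28 mM EGTA, 0.1% CHAPS and 5% DMSO, with PI5P4Kalpha, substrate, compound and 5 microM ATP final, one hour at room temperature. Readout is ADP-Glo luminescence.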
Pol beta inh – inhibitors of human DNA polymerase beta | P06746 | Pol beta primer extension/strand displacement, fluorescence kinetic | Potency, µM (top dose mostly 114 µM), without a hit: top-dose activity change, negative = inhibition, most hits filed as inhibitors | 1.3% of 340,000 active; note: potency is the fitted concentration of half-maximal effect; % is set by controls: 0 for no effect and ±100 for the full control effect
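Reaction started by 50 nM substrate onto compound-treated Pol beta (10 nM, 15 min preincubation, room temperature); plates read at 0 min and 10 min. Normalized concentration-effect data fitted by four-parameter Hill equation.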
Pol iota inh – blocks human DNA polymerase iota activity | Q9UNA4 | Pol iota fluorescent replication assay, 10 min | Potency, µM (titrated, usually from 115 µM), for inactives: at the highest dose activity, negative = inhibition, hits mostly inhibitors | 1% of 390,000 active | AID 588590; note: potency is the fitted concentration of half-maximal effect
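Pol iota at 10 nM preincubated 15 min with compounds at room temperature; reaction started with fluorescent substrate, 50 nM final. Fluorescence read kinetically at 0 and 10 min; buffer-only wells as negative control.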
ALOX12 inh – ALOX12 (human) lipoxygenase inhibition | P18054 | purified 12hLO, xylenol orange hydroperoxide absorbance | Potency, µM (top dose mostly 108 µM), without a hit: top-dose activity change, negative = inhibition, most hits filed as inhibitors | 1.1% of 580,000 active | AID 1671190; note: potency is the fitted concentration of half-maximal effect; % is set by controls: 0 for no effect and ±100 for the full control effect
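Purified human 12hLO at 150 nM in 25 mM Hepes, 0.01% Triton X-100, pH 7.0, preincubated 15 min at room temperature with compound. Reaction started with 40 uM arachidonic acid, 30 min at room temperature. Hydroperoxide measured by Fe-xylenol orange, 573/405 nm absorbance ratio.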
POLK inh – inhibitors of human DNA polymerase kappa. AID 588579. Q9UBT6. purified Pol kappa, fluorescent DNA synthesis assay, 10 min. Potency, µM (top dose mostly 107 µM), without a hit: top-dose activity, negative = inhibition, actives largely listed as inhibitors. 0.53% of 400,000 active; note: potency is the fitted concentration of half-maximal effect; % is set by controls: 0 for no effect and ±100 for the full control effect
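10 nM Pol kappa preincubated 15 min at room temperature with compounds, then reaction started with substrate at 50 nM final. Fluorescence read kinetically at 0 and 10 min; buffer-only wells served as negative control.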
POLH inh – blocks human DNA polymerase eta activity. Q9Y253. recombinant Pol eta, fluorescent DNA replication assay. Potency, µM (highest dose often 114 µM), for inactives: at the top dose activity change, negative = inhibition, most hits filed as inhibitors. 1.2% of 390,000 active. AID 588591; note: potency is the fitted concentration of half-maximal effect; % is set by controls: 0 for no effect and ±100 for the full control effect
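Fluorescent replication assay: 50 nM final substrate added after a 15 min room-temperature compound preincubation with 10 nM enzyme. Signal taken at 0 min and again at 10 min.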
Starred values were filed as active, the others as inactive; ? = inconclusive; · = not tested or not shown; [ ] = remark or other dose. Unless noted, calls come from the whole dose curve; as a rule, active = well fitted inhibition curve with a large enough effect; inconclusive = small, poorly fitted or top-dose-only effect, or another doubt; inactive = no such curve, though single readings can be large or run the other way.

SMILES	PI5P4Ka inh	Pol beta inh	Pol iota inh	ALOX12 inh	POLK inh	POLH inh
Nc1c(C(=O)Nc2nc3ccccc3s2)sc2nc(-c3cccs3)ccc12	·	-123%	32µM*	·	?	89µM*
C=CCOc1ccc(/C=C2/C(=O)ON=C2C)cc1OC	-9	35%	24%	18µM*	-6%	-6%
CCCc1nc2ccc(C(=O)OC)cn2c1Cc1ccccc1	4	·	·	?	·	·
O=C(Cc1ccsc1)Nc1ccccc1Br	·	·	·	-3%	·	·
CC1=C(C(=O)OC(C)C)C(c2ccc(C)o2)C(C(=O)OC(C)C)=C(C)N1	0	12%	-29%	53%	-14%	-13%
CC1CCC2(CC1)OCC(C(=O)NCc1ccccc1)N2C(=O)c1ccc(Cl)c(Cl)c1 (centres undefined)	·	·	·	-7%	·	·
CC(SC1=NS(=O)(=O)c2ccccc21)C(=O)O (centres undefined)	·	·	5%	0.71µM*	-1%	·
CN(Cc1ccc(-c2ccccc2)cc1)Cc1ccccn1	·	·	·	148%[176 µM]	·	·
COc1ccc(CCNC(=O)c2c[nH]n3c(=O)c(Cc4ccccc4Cl)c(C)nc23)cc1OC	·	79µM*	-18%	?	6%[60.1 µM]	·
CCCc1cc2c(CCC)cc(=O)oc2cc1O	·	·	·	-25%	·	·
Cc1ccc(S(=O)(=O)Oc2cccc(/C=N/Nc3ccc(C(=O)O)cc3)c2)cc1	-6	-9%	1%	-3%	5%	79µM*
COc1ccc(-c2nc(CS(=O)CC(=O)N3CCOCC3)c(C)o2)cc1 (centres undefined)	·	·	·	7%	·	·
O=C(NCCO)Nc1ccc2nsnc2c1	-3	24%	5%	1%	-8%	5%
COCCCNc1nc2ccccc2nc1NS(=O)(=O)c1cc(Cl)ccc1Cl	3	3%	-3%	40µM*	-6%	-17%
O=C(c1cc(Br)c(Br)s1)N(Cc1ccccc1)C1CC1	·	·	·	-17%	·	·
CCc1ccccc1N1CC(c2nc3ccccc3n2CCC2CCCCC2)CC1=O (centres undefined)	·	4%	-25%	28µM*	-11%	-18%
O=C(COc1ccc(-c2nnc3n2CCCC3)cc1)Nc1ccccc1	·	·	·	52%	·	·
O=C(Cc1cccs1)Nc1cccc([N+](=O)[O-])c1	?	25µM*	?	-19%	-29%	?
Fc1ccc(-c2nc(-c3ccccn3)no2)cc1	·	·	·	-2%	·	·
O=c1cc(-c2ccccc2Cl)oc2c(NS(=O)(=O)c3cc(Cl)cc(Cl)c3O)ccc(O)c12	-89*	45µM*	40µM*	·	?	32µM*
CCOC(=O)c1cc2c(=Cc3ccc(N(C)C)cc3)c3ccccc3n2[n+]1C	-15	·	40µM*	?	-20%	?
CC(=O)c1c(C)[nH]c(C(=O)OCc2nnc(-c3ccc([N+](=O)[O-])cc3)o2)c1C	-59*	·	?	0%	-25%	?
Cc1cccc(S(=O)(=O)N2CCN(c3ccc(N4CCOCC4)nn3)CC2)c1	·	·	·	0%	·	·
CCCNC(=O)CN(C)Cc1ncc(-c2ccccc2)o1	·	·	·	17%	·	·
O=[N+]([O-])c1ccc2c(c1)C=CC2	·	·	79µM*	·	79µM*	·
SMILES	PI5P4Ka inh	Pol beta inh	Pol iota inh	ALOX12 inh	POLK inh	POLH inh
S=C(NCCc1ccccc1)N/N=C/c1ccccc1Br	·	·	·	35µM*	·	·
CCCC1=NN(c2ccc([N+](=O)[O-])cc2)C(=O)/C1=C\N(C)C	10	-1%	-11%	45µM*	-1%	-11%
Cc1oc2ncnc(N3CCOCC3)c2c1C(=O)NCC1CCN(Cc2cccc(F)c2)CC1	·	·	·	0%	·	·
Cc1ccc(N=CC=C2OC(C)(C)C(C)(C)O2)cc1	8	6%	2%	35µM*	0%	-8%
O=C(C1=C(O)C(=O)N(CC2CCCO2)C1c1ccccc1)c1ccco1 (centres undefined)	-5	100%	53%	-27%	0%	-6%
CN(Cc1ccc(N2CCCCC2)cc1)C(=O)CCC[C@H]1NC[C@@H]2C[C@H]1CN(Cc1ccccc1)C2	·	·	·	7.9µM*	·	·
